# Laboratory results: PubChem BioAssay (EPA / NIEHS)
# Some compounds were tested as several samples or in several runs, with calls that do not always agree. Calls of active or inactive are those of the source. How the source made its calls: active means hit-call score of the fitted dose curve at least 0.9, where 1 is the maximum; inactive means score below 0.9.
# Target: Myc proto-oncogene protein (Homo sapiens) (UniProt P01106)
# Assay: ATG_Myc_CIS: Attagene CIS-FACTORIAL HepG2 Assay for human Myelocytomatosis (Myc) Proto-Oncogene Transcription Factor (AID 2282990)
# Conditions: HepG2, Attagene cis-reporter transcription factor activity; actives raise or lower the signal
# Procedure: ATG_CIS is a cell-based, multiplexed-readout assay that uses HepG2, a human liver cell line, with measurements taken at 24 hours after chemical dosing in a 24-well plate.ATG_Myc_CIS is one of 52 assay component(s) measured or calculated from the ATG_CIS assay. It is designed to make measurements of mRNA induction, a form of inducible reporter, as detected with fluorescence intensity signals by Reverse transcription polymerase chain reaction (RT-PCR) and Capillary electrophoresis technology.Data from the assay component ATG_Myc_CIS was analyzed into 1 assay endpoint. This assay endpoint, ATG_Myc_CIS, was analyzed with bidirectional fitting relative to DMSO as the negative control and baseline of activity. Using a type of inducible reporter, measures of mRNA for gain or loss-of-signal activity can be used to understand the reporter gene at the transcription factor-level as they relate to the gene MYC. Furthermore, this assay endpoint can be referred to as a primary readout, because this assay has produced multiple assay endpoints where this one serves a reporter gene function. To generalize the intended target to other relatable targets, this assay endpoint is annotated to the dna binding intended target family, where the subfamily is basic helix-loop-helix leucine zipper.
# Human liver HepG2 cells are transiently transfected with multiple reporter transcription units (MRTUs) in 6-well plates using FuGene 6 reagent (Roche; 3 ml FuGene/1 mg DNA). The MRTU constructs are regulated by a cis-regulating element (promoter). […] A major difference between the CIS and TRANS system is that in CIS activities of endogenous TFs are measured, whereas the TRANS assay evaluates changes in activities of exogenous, chimeric NR-Gal4 proteins. […] At the end of 24 hour incubation, total RNA was isolated using TriZol reagent (Invitrogen). The isolated RNA is then reverse-transcribed using oligo(dT) primer and Mo-MLV reverse transcriptase (Invitrogen) with DNAse I (Ambion) treatment for 30 min. The one-tenth of the produced cDNA was amplified by PCR using Taq DNA polymerase (Invitrogen) and two reporter sequence-specific primers. The PCR products were fluorescently labeled by primer extension with 6-arboxyfluorescein (6-FAM) 5'-labeled reporter sequence-specific primer (2 min at 95 C, 20 s at 68 C and 10 min at 72 C) and these products were digested with 5U of HpaI (New England Biolabs) for 2h at 37 C. The fragments were purified using Qiaquick PCR columns (Qiagen), analyzed on an ABI 3130xL genetic analyzer (Applied Biosystems) with peak positions identified by using a set of X-rhodamine (ROX)-labeled MapMarker1000 molecular weight standards (BioVentures). The raw capillary electrophoresis data was processed using Attagraph software (Attagene).
# Sequence of Myc proto-oncogene protein (Homo sapiens) (P01106 whole entry, looked up): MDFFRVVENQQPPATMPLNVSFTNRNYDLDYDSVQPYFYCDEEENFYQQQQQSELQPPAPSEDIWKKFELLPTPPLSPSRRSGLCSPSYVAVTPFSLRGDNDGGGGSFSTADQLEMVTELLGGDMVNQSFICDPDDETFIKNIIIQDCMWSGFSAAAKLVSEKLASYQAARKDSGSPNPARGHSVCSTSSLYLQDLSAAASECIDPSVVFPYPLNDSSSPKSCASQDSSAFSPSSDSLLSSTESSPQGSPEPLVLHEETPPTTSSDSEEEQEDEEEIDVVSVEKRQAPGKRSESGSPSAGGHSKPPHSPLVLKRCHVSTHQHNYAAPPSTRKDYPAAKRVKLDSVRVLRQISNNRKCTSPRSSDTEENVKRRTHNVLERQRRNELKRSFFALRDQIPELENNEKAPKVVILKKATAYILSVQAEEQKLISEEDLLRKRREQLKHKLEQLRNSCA
SMILES,AC50,outcome
Oc1ccccc1-c1ccccc1,50 µM (active),inactive
CCCCNC(=O)n1c(NC(=O)OC)nc2ccccc21,,inactive
COC(=O)c1ccccc1C(=O)OC,,inactive
CC(C)C1(C)N=C(c2nc3ccccc3cc2C(=O)O)NC1=O (stereo not given),,inactive
CCOc1cc(Oc2ccc(C(F)(F)F)cc2Cl)ccc1[N+](=O)[O-],30.3 µM (active),
CC(C)(C)c1ccc(CSc2cnn(C(C)(C)C)c(=O)c2Cl)cc1,,inactive
CS/C(C)=N/OC(=O)N(C)SN(C)C(=O)O/N=C(\C)SC,,inactive
OC(c1ccc(Cl)cc1)(c1cncnc1)c1ccccc1Cl (stereo not given),12.5 µM (active),inactive
CCON=C(CC)C1=C(O)CC(c2c(C)cc(C)cc2C)CC1=O (stereo not given),,inactive
Cc1ccc(-c2c(Cl)nc(C#N)n2S(=O)(=O)N(C)C)cc1,,inactive
CCOC(=O)CC(SP(=S)(OC)OC)C(=O)OCC (stereo not given),,inactive
COc1nc(C)nc(NC(=O)NS(=O)(=O)c2ccccc2CCC(F)(F)F)n1,,inactive
CNC(=S)S,,inactive
Fc1ccc(Oc2ccnc3cc(Cl)cc(Cl)c23)cc1,,inactive
CCCCOC(=O)c1ccccc1C(=O)OCCCC,,inactive
COc1nc(C)nc(NC(=O)NS(=O)(=O)c2ccccc2Cl)n1,,inactive
CCNc1nc(Cl)nc(NC(C)C)n1,,inactive
Cc1c(F)c(F)c(COC(=O)C2C(/C=C(\Cl)C(F)(F)F)C2(C)C)c(F)c1F (stereo not given),,inactive
Cc1cc(Cl)ccc1OCC(=O)O,,inactive

SMILES,AC50,outcome
O=C(O)COc1nc(Cl)c(Cl)cc1Cl,,inactive
N#CC(CCc1ccc(Cl)cc1)(Cn1cncn1)c1ccccc1 (stereo not given),,inactive
CCCCNC(=O)OCC#CI,26.4 µM (active),inactive
COc1cnc(OC)n2nc(NS(=O)(=O)c3c(OCC(F)F)cccc3C(F)(F)F)nc12,,inactive
CCCCC(CC)COC(=O)c1ccccc1C(=O)OCC(CC)CCCC (stereo not given),,inactive
O=C(O)c1nc(Cl)ccc1Cl,,inactive
N#Cc1cc(Br)c(O)c(Br)c1,,inactive
CC1COC(Cn2cncn2)(c2ccc(Oc3ccc(Cl)cc3)cc2Cl)O1 (stereo not given),,inactive
CCCN(CCC)c1c([N+](=O)[O-])cc(S(N)(=O)=O)cc1[N+](=O)[O-],,inactive
COc1nc(NC(C)C)nc(NC(C)C)n1,,inactive
CN(C)C(=S)SSC(=S)N(C)C,,inactive
CC(C)Oc1cc(-n2nc(C(C)(C)C)oc2=O)c(Cl)cc1Cl,,inactive
C=CCC1=C(C)C(OC(=O)C2C(C=C(C)C)C2(C)C)CC1=O (stereo not given),,inactive
CCOC(=O)C(Cl)Cc1cc(-n2nc(C)n(C(F)F)c2=O)c(F)cc1Cl (stereo not given),,inactive
CCNc1nc(Cl)nc(NCC)n1,,inactive
C=CCC1=C(C)[C@@H](OC(=O)[C@@H]2[C@@H](C=C(C)C)C2(C)C)CC1=O,,inactive
COC(=O)C(C)Oc1ccc(Oc2ccc(Cl)cc2Cl)cc1 (stereo not given),,inactive
N#Cc1nn(-c2c(Cl)cc(C(F)(F)F)cc2Cl)c(N)c1S(=O)C(F)(F)F (stereo not given),,inactive
